# Measurements from the supplement of paper PMC6555819.
# Columns and labels:
# Assay in all cases: PBM binding z-score (relative to random genomic background probes); higher = stronger binding; sequences stand for … in GC…GCGATTGACAGCGTAGAATGAAGG
# [1] = tested on: RARb homodimer (NR concentration 270 nM)
# How it was run: (§1)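 The probes on custom Agilent 4×180K protein-binding microarrays were double-stranded, with 34-nt variable regions bearing direct-repeat seeds, single-nucleotide variants, half-site ablations and random human genomic background sequences. Incubation lasted 1 h with ligand-free nuclear receptor dimers in PBS pH 7.4, 2% milk, 0.02% Triton X-100, 1 mM DTT, 0.2 mg/mL BSA and 0.4 mg/ml salmon testes DNA. Antibodies against each partner (one per run) detected bound dimers, and fluorescence scans were regression-normalized. Binding z-scores take the random background probes as reference.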
# [2] = tested on: RARg:RXRa (NR concentration 270 nM, RXRa partner concentration 90 nM)
# How it was run: as §1
# [3] = tested on: RARg homodimer (NR concentration 270 nM)
# How it was run: as §1
# [4] = tested on: RXRa DBDmut IVT, anti-RXR (DBD mutation: RXRa K156A/R161A, NR concentration 90 nM)
# How it was run: as §1
# [5] = tested on: RXRa homodimer (NR concentration 180 nM)
# How it was run: as §1
# [6] = tested on: THRa:RXRa (NR concentration 90 nM, RXRa partner concentration 90 nM)
# How it was run: as §1
# [7] = tested on: THRa homodimer (NR concentration 90 nM)
# How it was run: as §1
# [8] = tested on: VDR homodimer (NR concentration 270 nM)
# How it was run: as §1
Sequence,PBM binding z-score [1],PBM binding z-score [2],PBM binding z-score [3],PBM binding z-score [4],PBM binding z-score [5],PBM binding z-score [6],PBM binding z-score [7],PBM binding z-score [8]
CCTAGCATGCCAGGGTCACTCAAGCATTTCGCTT,2.54,2.81,2.01,0.413,3.35,2.95,1.01,0.827
CCGAGTAGGTTATGGGGCATTTAGGCAACGGTGA,0.777,0.488,0.435,0.127,0.632,0.429,0.289,-0.135
CGTCCAAGGTCAATGCTAGGTTAGTGAAAGCATT,2.54,6.12,6.16,3.86,4.75,3.91,2.27,2.58
AGTCAAAGTTCAGGACGCGGTAACGTAAAGCACG,3.04,4.4,4.94,2.98,2.78,2.74,1.23,1.79
ATATGTAGGTTAAGGGTCCTTCAGGTTGGTTCGC,1.37,1.03,1.09,0.575,1.59,1.15,0.749,1.01
CATACAGGGTCAGCTAGGACAGAGTAGGGACGGC,3.14,4.21,4.66,1.58,3.74,3.54,1.31,1.19
CCTATTAGTTGACCATAAGGGCAACCCAAGCTCG,2.32,1.44,1.19,0.764,0.835,2.07,1.53,1.28
ATCTCTAGGTAACAAGATCAGTGAAAGAGAGGAC,0.262,0.574,0.868,-0.259,0.265,0.927,0.466,0.364
CAACCTAGGTCAAGAGGTCAAAGTCCGCTTCCCG,5.47,8.21,7.78,3.12,8.82,4.18,2.41,4.38
CCTGCTAGGTCAATGGTCCGCTAAAGCAGCTCGC,2.71,3.34,3.91,1.71,1.57,2.19,0.549,-0.203
CGTCCAAGGTCAAAGGTAAGTGAAGAGATGACGG,4.06,6.23,6.89,3.8,7.74,3.91,1.96,2.48
CTACCAAGGTGAACAAGGTCGTTGTTTACTATTC,1.97,1.78,1.27,1.63,1.9,3.23,1.76,2.16
TCATATAGGTAAAGAGGTGAAAGTCCGTAAGTTA,1.56,1.37,0.762,1.73,2.04,1.8,0.621,0.613
CTCGAAAGGTCGGTTGAGGGGAGTATACGGATAA,1.86,2.44,2.58,0.704,2.14,4,-0.23,0.528
TCAGATAGGTGAAGGTAACTCAGGTACGCAGTCG,0.689,0.578,0.814,1.22,1.08,1.17,0.217,0.382
ACTAGTTGGTCAGCTGAGGTCACACGCAATTCGG,4.17,4.1,4.4,1.4,4.02,5,5.12,3.63
TTACCAAGGTGAGCTGAGGTCGATGATCCAACTC,1.56,1.03,1.05,-0.52,1.06,4.48,1.6,0.355
GCGACTGGGGCATCAGCAGGATACCATAACTTAA,-0.0166,-0.0136,0.464,-0.418,-0.172,0.271,-0.673,-0.734
TCTATTAGTTGAATGGCAACCGACGAGTCCGTTT,0.038,0.299,0.139,1.73,0.383,-0.116,0.299,1.28
ACTATTAGTTGCGACGAGGGCAACCGATAGGTTG,0.942,0.259,0.489,0.4,0.472,1.09,0.3,0.643
ATCTCTAGGTAAACTTCAGTGAAAGATCGATAGA,0.191,0.307,0.513,0.168,0.222,0.667,0.466,0.34
ATCGAAAGGTCGACGTGAGTATAGAGAAAGGGAA,2.07,3.93,3.91,1.34,3.94,1.79,-0.87,0.464
TAGCCTAGGTAATGGGCCAGTATACCACGCGAAC,-0.381,-0.234,-0.0696,-1.16,-0.0912,-0.354,-0.5,-0.715
AGAACGAGGTTATACGTAGATCAGGGAAGAAAGT,0.438,1.69,1.07,1.54,2.02,1.41,0.179,0.807
TCATATAGGTAAAGGTGAAAGACGAACGATATGA,0.974,1.51,1.34,0.604,1.85,1.04,-0.601,-0.0355
CCTAGCAGGCCAATCTGGGTCACGCAAGGCTTGA,2.43,1.86,1.9,-0.504,1.69,3.99,0.767,-0.0889
ACTTACGGGTCAACGAGGTTATAGCTCGCGTATA,3.51,5.67,5,2.85,5.91,4.18,1.02,3.7
GCTAGCAGGCCATTTGGGTCACGCAATGACGGGC,2.27,1.79,1.75,-0.208,1.68,2.54,1.19,0.28
